EPAC2 antagonist – qHTS for Antagonist of cAMP-regulated guanine nucleotide exchange factor 2 (EPAC2): primary screen. Rap guanine nucleotide exchange factor 4 (Homo sapiens), Q8WZA2. EPAC2 GEF exchange of Rap1B-BODIPY-GDP, fluorescence. Potency, µM (titrated, usually from 114 µM), for inactives: at the highest dose activity, negative = inhibition, most hits filed as inhibitors. actives 0.18% (n = 360,000). AID 720708, 2013; further: on the % scale 0 is the no-effect control and ±100 the full control effect; nearly all actives have a fitted effect of over 45% in size
EPAC1 antag – qHTS for Antagonist of cAMP-regulated guanine nucleotide exchange factor 3 (EPAC1): primary screen. EPAC1 GEF assay, Rap1b-BODIPY-GDP exchange fluorescence. actives 0.14% (n = 360,000). Potency, µM (highest dose often 115 µM), for inactives: top-dose activity change, negative = inhibition, hits mostly inhibitors;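 further: plate controls were vehicle for no effect and positive control for full effect; nearly all actives have a fitted effect of over 50% in size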
Rango release inh – qHTS Assay for Inhibitors of RanGTP induced Rango (Ran-regulated importin-beta cargo) - Importin beta complex dissociation | Biochemical FRET Rango-importin beta, RanGTP-induced dissociation | Potency, µM (titrated, usually from 46.1 µM), for inactives: at the top dose activity change, negative = inhibition | actives 0.071% (n = 340,000) | AID 540253, 2011; calls by dose curve; further: % of control where 0% means no effect; nearly all actives have a fitted effect of over 45% in size
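Recombinant Rango FRET biosensor (EYFP–snurportin 1 IBB–cerulean CFP10) at 0.1 uM premixed with 0.25 uM importin beta in PBS, 1 mM DTT, 0.02% Tween-20, 0.1% BSA. Compound added 5 min; RanGTP-RCC1 (0.6 uM Ran, 2 mM GTP, 0.2 uM RCC1) then triggers release, read at 45 min.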
Rango complex inh – qHTS Assay for Inhibitors of Rango (Ran-regulated importin-beta cargo) - Importin beta complex formation; Rango CFP/YFP FRET sensor + importin beta, 45 min; Potency, µM (highest dose often 92.2 µM), for the others: top-dose inhibition of complex formation; Importin subunit beta-1 (Homo sapiens), Q14974; actives 0.031% (n = 340,000); calls by dose curve;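 further: 0% = DMSO wells and 100% = buffer wells lacking importin beta; nearly all actives have a fitted effect of over 15% in size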
Target sequence (Q14974 whole entry, looked up): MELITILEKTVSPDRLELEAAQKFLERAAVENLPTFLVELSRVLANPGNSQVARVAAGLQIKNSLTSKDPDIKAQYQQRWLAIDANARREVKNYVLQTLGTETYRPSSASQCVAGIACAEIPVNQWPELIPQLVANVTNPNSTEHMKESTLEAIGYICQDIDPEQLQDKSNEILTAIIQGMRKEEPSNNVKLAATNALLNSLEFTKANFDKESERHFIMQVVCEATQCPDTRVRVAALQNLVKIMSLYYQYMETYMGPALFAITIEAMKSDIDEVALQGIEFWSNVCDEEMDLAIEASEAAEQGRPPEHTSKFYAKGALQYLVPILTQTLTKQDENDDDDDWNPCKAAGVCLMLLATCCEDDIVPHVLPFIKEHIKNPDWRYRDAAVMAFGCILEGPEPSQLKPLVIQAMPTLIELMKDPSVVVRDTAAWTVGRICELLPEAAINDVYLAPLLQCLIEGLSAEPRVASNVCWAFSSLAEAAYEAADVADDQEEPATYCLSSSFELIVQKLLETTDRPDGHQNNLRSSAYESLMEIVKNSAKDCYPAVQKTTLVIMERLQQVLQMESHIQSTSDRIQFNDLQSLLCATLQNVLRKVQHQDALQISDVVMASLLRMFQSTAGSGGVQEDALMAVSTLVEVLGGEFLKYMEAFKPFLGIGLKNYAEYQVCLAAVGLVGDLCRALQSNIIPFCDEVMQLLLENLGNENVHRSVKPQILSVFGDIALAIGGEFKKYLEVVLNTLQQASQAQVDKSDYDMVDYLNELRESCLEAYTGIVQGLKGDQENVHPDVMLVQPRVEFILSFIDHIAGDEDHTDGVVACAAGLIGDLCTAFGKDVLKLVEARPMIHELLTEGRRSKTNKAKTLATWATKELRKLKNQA
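Inhibition scored from the CFP 486 nm/YFP 530 nm FRET ratio 45 min after adding 0.125 microM importin beta to 50 nM Rango biosensor preincubated 5 min with compound (room temperature, PBS with DTT, Tween-20, BSA). No-importin wells as positive control.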
EPAC1 ag – qHTS for Agonist of cAMP-regulated guanine nucleotide exchange factor 3 (EPAC1): primary screen; EPAC1 agonist qHTS, biochemical assay; response scale: 100% = response to 6.5 mM cAMP; Rap guanine nucleotide exchange factor 3 (Homo sapiens), O95398; actives 0.073% (n = 360,000); AID 720707, 2013; Potency, µM (doses to about 154 µM), inactives show top-dose activation, usual class: activators; further: nearly all actives have a fitted effect of over 60% in size
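Multi-concentration qHTS readout: loss of Rap1B-bound BODIPY-GDP fluorescence driven by 100 nM EPAC1 with excess GDP (50 uM), monitored kinetically at room temperature; agonist response expressed relative to 6.5 mM cAMP.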
EPAC2 ag – qHTS for Agonist of cAMP-regulated guanine nucleotide exchange factor 4 (EPAC2): primary screen; EPAC2 activation, biochemical qHTS; response scale: 100% = 6.5 mM cAMP response; Potency, µM (doses to about 154 µM), without a hit: at the highest dose activation, usual class: activators; AID 720711, 2013; actives 0.079% (n = 360,000); further: nearly all actives have a fitted effect of over 50% in size
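Nucleotide exchange monitored as fluorescence drop when BODIPY-GDP leaves Rap1B. Reaction: 100 nM EPAC2, 250 nM RAP1B-BODIPY-GDP, 50 uM GDP, room temperature, kinetic read over 30 min. Activity expressed relative to 6.5 mM cAMP.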
An asterisk follows results filed as active; ? = inconclusive; · = no result shown. The list is not random: actives were taken first. Their share in the collection is about 0.43%. Unless noted, the call rests on the fitted dose curve; in most records, active means well fitted curve in the direction sought with a large enough effect; inconclusive means small, poorly fitted or top-dose-only effect, or another doubt; inactive means no such curve, though single readings can be large; an effect the other way counts as inactive or inconclusive. Potency means the concentration at half of the fitted maximal effect.

SMILES	EPAC2 antagonist	EPAC1 antag	Rango release inh	Rango complex inh	EPAC1 ag	EPAC2 ag
Cc1cccc(S(=O)(=O)N2C[C@@H](O)COC[C@@H]3O[C@H](CC(=O)NCCCN4CCOCC4)CC[C@H]32)c1	1%	-13%	·	·	3%	-4%
COc1cc(/C=C(\C#N)c2nc3ccccc3s2)cc([N+](=O)[O-])c1O	?	79µM*	6%	2%	-7%	13%
O=C(C(=O)N1CCN(C(=O)OCc2ccccc2)CC1)c1cccs1	-16%	8%	·	·	7%	4%
COc1ccc(-n2c(=O)c(CCC(=O)N3CCN(c4cccc(OC)c4)CC3)nc3ccccc32)cc1	2%	-15%	·	·	-19%	-4%
N#C/C(=C/c1ccc(C(=O)O)cc1)C(=O)NCc1ccccc1	-2%	9%	?	0%	4%	5%
O=c1cc(CSc2nc3ccccc3c(=O)[nH]2)c2ccc(O)cc2o1	-16%	50µM*	?	?	-23%	5%
O=c1c2cc([N+](=O)[O-])cc([N+](=O)[O-])c2[nH]n1-c1ccccc1	45µM*	?	0%	-2%	-12%	-17%
CCc1nc2c(OCc3ccc(C(F)(F)F)cc3)cccn2c1N(C)C(=O)c1ccc(OC)cc1	18µM*	-20%	·	·	-4%	1%
O=C1c2cccc3c(O)ccc(c23)C(=O)N1Cc1ccccc1	277%	227%	?	?	100µM*	89µM*
CCOCCCNC(=O)/C(C#N)=C/c1cc(C)c(O)c(C)c1	24%	22%	26µM*	?	-9%	0%
Oc1ccc(Br)cc1CNc1cccc2cccnc12	?	12%	1%	-3%	10%	13%
COc1ccc(C(NC(=O)C2CCN(Cc3ccc(Oc4ccccc4)cc3)CC2)c2ccccn2)cc1 (stereo not given)	-21%	-15%	·	·	14%	7%
Cc1ccc(S(=O)(=O)N2[C@@H](c3ccc(C(C)(C)C)cc3)C(C(=O)O)=CC[C@H]2c2cccs2)cc1	32µM*	-16%	0%	2%	-4%	-9%
Cc1nc(N2C(=O)C(=O)/C(=C(/O)c3ccccc3)C2c2ccco2)sc1C (stereo not given)	14%	9%	-15%	?	-3%	4µM*
O=C1Nc2ccccc2N=C(c2ccccc2)C1N(C(=O)c1ccnc2ccccc12)c1ccccc1 (stereo not given)	-6%	-2%	·	·	1%	13%
OC(c1ccc2ccccc2c1)c1ncc(-c2cccc3ccccc23)[nH]1 (stereo not given)	-10%	-9%	·	·	2%	18%
CCc1nc2c(OCc3ccc(C(F)(F)F)cc3)cccn2c1N(C)C(=O)c1ccc(C)cc1	16µM*	-21%	·	·	-31%	-6%
Cc1ccc(S(=O)(=O)c2nc(-c3ccco3)oc2SC(C)C)cc1	56µM*	-11%	24%	3%	11%	13%
O=C(NCC(F)(F)F)C1C(=O)Nc2ccccc2C(=O)N1Cc1ccccc1 (stereo not given)	-2%	-20%	·	·	-8%	-1%
O=C1Nc2ccccc2C(=O)N(c2ccc3c(c2)OCCO3)C1C(=O)NC1CC1 (stereo not given)	16%	12%	·	·	6%	2%

Assay outcomes as filed in PubChem.
